From PubChem BioAssay (NCATS)
Where “and” joins values, the source holds several entries; their conditions need not be identical. Equal values may be shown once. Inconclusive results are not listed. Calls of active or inactive are those of the source. Unless noted, calls come from the whole dose curve; as a rule, active = well fitted curve in the direction sought with a large enough effect; inconclusive = small, poorly fitted or top-dose-only effect, or another doubt; inactive = no such curve, though single readings can be large; an effect the other way counts as inactive or inconclusive.

Legend:
[1] = target: Thyroid hormone receptor beta (Homo sapiens) (UniProt P10828); experiment: qHTS assay for small molecule antagonists of thyroid hormone receptor beta signaling (AID 588547; active = well fitted inhibition curve with a large enough effect in the signal ratio, with a control signal flat, not every such curve was filed as active; the % refers to the signal ratio; note: potency is the fitted concentration of half-maximal effect;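 for activity change % (negative = inhibition): cells stimulated with 0.4 nM T3 agonist during compound exposure; % is set by controls: 0 for no effect and ±100 for the full control effect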); details: TR-UAS-bla HEK293, beta-lactamase ratio, antagonist mode, 18 h
In short: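 Inhibition of T3-driven (0.4nM final) beta-lactamase reporter activity was measured over 0.59 nM to 92 uM compound after 18 h at 37 C. The cells were GripTite HEK293 TR-UAS-bla in charcoal/dextran-stripped serum, with CCF4 ratio read-out and IC50 from Hill fits.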

[2] = target: Luciferin 4-monooxygenase (Photinus pyralis) (UniProt P08659); experiment: Biochemical firefly luciferase enzyme assay for NPC (AID 624030); note: nearly all actives have a fitted effect of over 70% in size; note: potency is the fitted concentration of half-maximal effect; details: purified P. pyralis luciferase, luminescence, 5 min; series mostly up to 58.6 µM
In short: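 Direct inhibition of firefly luciferase enzyme (10 nM final, 50 mM Tris Acetate) assessed by luminescence within 5 minutes. Percent activity scaled between DMSO and PTC124 positive control, with concentration-effect curves classified by fit quality and response.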

[3] = S16 Schwann cell viability assay (CellTiter-Glo assay) (AID 624031); details: S16 rat Schwann cells viability, 24 h; series mostly up to 57.5 µM;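 note: native untransfected S16 rat Schwann cells; cellular ATP luminescence as a viability measure; plate controls were DMSO-treated cells for no effect and cell-free wells for full effect; nearly all actives have a fitted effect of over 70% in size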
In short: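 Cells were seeded at 500-750 per well in phenol red-free DMEM with 10% FBS and left overnight. Compounds or DMSO were pinned in, incubation ran 24 h at 37 °C/5% CO2, then CellTiter-Glo reagent was added and luminescence measured.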

[4] = qHTS assay for small molecule activators of the nuclear factor-kappa B (NF-kB) signaling pathway (AID 651749; active = well fitted activation curve with a large enough effect in the signal ratio; the % refers to the signal ratio; note: % of control where 0% means no effect); details: NF-kB-bla ME-180 cells, beta-lactamase FRET ratio, 16 h; hits give high values
In short: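 Activation measured after 16 hr compound treatment at 37C, 5% CO2, of 2,000 ME-180 cells/well stably expressing an NF-kB response element–driven beta-lactamase reporter, via FRET-disruption fluorescence.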

[5] = target: Voltage-gated inwardly rectifying potassium channel KCNH2 (Homo sapiens) (UniProt Q12809); experiment: qHTS Assay for Small Molecule Inhibitors of the Human hERG Channel Activity (AID 588834); details: U2OS BacMam hERG, FluxOR thallium flux fluorescence; series mostly up to 46.1 µM;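 note: lower thallium flux fluorescence means stronger hERG block; nearly all actives have a fitted effect of over 50% in size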; note: potency is the fitted concentration of half-maximal effect
In short: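 Homogeneous FluxOR thallium flux assay using hERG-expressing U2OS cells (BacMam). Compound treatment about 10 minutes preceded stimulation; reduced fluorescence taken as channel block.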

[6] = S16 Schwann cell PMP22 intronic element firefly luciferase assay (AID 624032); details: S16 rat Schwann cells, PMP22 element FLuc, 24 h; series mostly up to 57.5 µM; note: nearly all actives have a fitted effect of over 30% in size; note: potency is the fitted concentration of half-maximal effect
In short: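 Luciferase reporter of PMP22 intronic-element expression in stably transfected S16 rat Schwann cells, read by ONE-Glo luminescence after 24 h compound exposure at 37 C. Activity scaled between DMSO (0%) and positive-control PTC124; concentration-effect curves quality-classified.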

[7] = S16 Schwann cell PMP22 intronic element beta-lactamase assay (AID 624044; calls by dose curve;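 note: 0% = DMSO and -100% = potassium clavulanate positive control; nearly all actives have a fitted effect of over 15% in size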); details: S16 rat Schwann cells, PMP22 element beta-lactamase FRET, 24 h; series mostly up to 38.3 µM
In short: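 Beta-lactamase reporter under a PMP22 intronic regulatory element in stable S16 rat Schwann cells; 24 h compound exposure. 460 nm blue signal normalized between DMSO (0%) and potassium clavulanate, with 535 nm FRET tracking viability; curves classed by r2 and response.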

[8] = qHTS of Trypanosoma Brucei Inhibitors: LOPAC Validation (AID 624147); details: purified enzyme assay, luminescence, 45 min; series mostly up to 57.5 µM; note: 0% is about no effect
In short: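 Quantitative HTS: titrated library compounds versus trypanosomal pyruvate kinase in TEA buffer (pH 7.2) containing KCl, MgCl2, BSA and Tween-20. Reactions were initiated with ADP, 130 uM final. Kinase-Glo Plus luminescence was read after 45 min at RT.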

[9] = target: Glucagon-like peptide 1 receptor (Homo sapiens) (UniProt P43220); experiment: qHTS of GLP-1 Receptor Agonists: LOPAC Validation (AID 624148); details: GLP-1R agonist cell assay; series mostly up to 46.1 µM;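 note: luminescence from a luciferase reporter switched on by cAMP; 0% is about no effect; higher luminescence signal means agonism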
In short: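 Agonism scored as increased luciferase luminescence driven by cAMP in HEK293 clones carrying GLP-1R. Cells settled 12 hours, received compound for 4-6 hr at 37 deg C, 5% CO2, and were read after 12 min detection reagent at RT.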

[10] = qHTS of Nrf2 Activators: LOPAC Validation (AID 624149); details: Nrf2/ARE reporter cell assay; series mostly up to 46.1 µM; note: 0% is about no effect
In short: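 Luciferase signal from ARE activation, read with Steady-Glo after 30 min at room temperature. Compounds were pin-transferred onto AREc32_Fluc cells (1000/well, OPTI-MEM/5% FBS, seeded overnight) and left 24 hr at 37 deg C.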

[11] = HTS Assay for Allosteric Antagonists of the Human D2 Dopamine Receptor: Hit Validation in HTRF (AID 624455); details: Cells stably expressing D1 dopamine receptor, inhibition mode; series mostly up to 46.1 µM;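 note: stable D1 dopamine receptor cell line scored for blocking the D1 response; potency is the fitted concentration of half-maximal effect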
In short: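 Inhibition of the D1-mediated response was measured by HTRF. Cells used were a line stably expressing the D1 dopamine receptor.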

[12] = qHTS assay for small molecule agonists of the antioxidant response element (ARE) signaling pathway (AID 651741; active = well fitted activation curve with a large enough effect in the signal ratio; the % refers to the signal ratio; note: potency is the fitted concentration of half-maximal effect; for activation: % of control where 0% means no effect); details: HepG2 ARE-bla reporter, beta-lactamase FRET ratio, 16 h; series mostly up to 96 µM
In short: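 Beta-lactamase reporter under ARE control in HepG2 cells, 2,000 per well, was induced by 16 h compound treatment at 37 C. Read-out was fluorescence from LiveBLAzer B/G FRET substrate after 2 h at room temperature.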

Sequence of Voltage-gated inwardly rectifying potassium channel KCNH2 (Homo sapiens) (Q12809 whole entry, looked up): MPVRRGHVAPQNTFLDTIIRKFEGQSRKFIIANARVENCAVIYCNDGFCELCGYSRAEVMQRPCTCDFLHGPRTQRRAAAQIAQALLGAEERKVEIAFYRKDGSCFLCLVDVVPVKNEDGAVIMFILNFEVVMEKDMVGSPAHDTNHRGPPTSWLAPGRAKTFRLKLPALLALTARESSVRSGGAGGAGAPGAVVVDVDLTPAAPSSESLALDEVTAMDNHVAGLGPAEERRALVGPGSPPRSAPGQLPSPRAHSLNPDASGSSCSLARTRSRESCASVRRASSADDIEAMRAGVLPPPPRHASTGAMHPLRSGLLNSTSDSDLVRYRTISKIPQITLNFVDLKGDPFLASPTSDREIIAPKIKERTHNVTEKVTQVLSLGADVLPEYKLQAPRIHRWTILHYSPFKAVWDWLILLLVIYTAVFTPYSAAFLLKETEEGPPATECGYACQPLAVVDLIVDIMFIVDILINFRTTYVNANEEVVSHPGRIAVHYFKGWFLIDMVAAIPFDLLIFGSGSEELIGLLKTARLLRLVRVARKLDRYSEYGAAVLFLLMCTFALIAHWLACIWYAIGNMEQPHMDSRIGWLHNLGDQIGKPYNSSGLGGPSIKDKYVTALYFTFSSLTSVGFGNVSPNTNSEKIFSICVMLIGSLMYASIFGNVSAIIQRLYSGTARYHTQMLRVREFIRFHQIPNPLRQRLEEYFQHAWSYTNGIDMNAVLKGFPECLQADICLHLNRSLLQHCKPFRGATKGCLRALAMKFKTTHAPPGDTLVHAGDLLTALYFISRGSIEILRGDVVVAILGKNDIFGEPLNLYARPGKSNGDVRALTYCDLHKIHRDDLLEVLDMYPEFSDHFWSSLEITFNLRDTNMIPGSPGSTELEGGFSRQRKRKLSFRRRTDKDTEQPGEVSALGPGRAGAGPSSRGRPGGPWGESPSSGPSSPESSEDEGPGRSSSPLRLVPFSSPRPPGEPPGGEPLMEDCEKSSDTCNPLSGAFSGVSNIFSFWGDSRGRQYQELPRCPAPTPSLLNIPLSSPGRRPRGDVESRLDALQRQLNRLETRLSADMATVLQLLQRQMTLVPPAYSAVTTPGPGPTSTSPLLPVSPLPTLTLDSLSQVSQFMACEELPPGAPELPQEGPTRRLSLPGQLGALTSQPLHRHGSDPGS
Sequence of Luciferin 4-monooxygenase (Photinus pyralis) (P08659 whole entry, looked up): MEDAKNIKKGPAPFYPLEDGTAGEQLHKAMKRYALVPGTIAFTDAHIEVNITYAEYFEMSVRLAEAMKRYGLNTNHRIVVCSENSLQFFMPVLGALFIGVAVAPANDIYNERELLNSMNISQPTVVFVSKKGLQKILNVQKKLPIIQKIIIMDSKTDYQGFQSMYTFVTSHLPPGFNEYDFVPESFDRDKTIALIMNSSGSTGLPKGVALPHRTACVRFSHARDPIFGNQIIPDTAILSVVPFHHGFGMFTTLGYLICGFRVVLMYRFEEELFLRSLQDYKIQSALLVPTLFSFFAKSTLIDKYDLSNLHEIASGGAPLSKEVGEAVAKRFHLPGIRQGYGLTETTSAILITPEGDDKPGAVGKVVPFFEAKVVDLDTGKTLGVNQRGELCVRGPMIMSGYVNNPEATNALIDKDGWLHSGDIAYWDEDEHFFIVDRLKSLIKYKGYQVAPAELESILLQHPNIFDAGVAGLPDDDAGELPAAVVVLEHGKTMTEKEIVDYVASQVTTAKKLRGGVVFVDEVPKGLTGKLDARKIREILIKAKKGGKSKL
Sequence of Thyroid hormone receptor beta (Homo sapiens) (P10828 whole entry, looked up): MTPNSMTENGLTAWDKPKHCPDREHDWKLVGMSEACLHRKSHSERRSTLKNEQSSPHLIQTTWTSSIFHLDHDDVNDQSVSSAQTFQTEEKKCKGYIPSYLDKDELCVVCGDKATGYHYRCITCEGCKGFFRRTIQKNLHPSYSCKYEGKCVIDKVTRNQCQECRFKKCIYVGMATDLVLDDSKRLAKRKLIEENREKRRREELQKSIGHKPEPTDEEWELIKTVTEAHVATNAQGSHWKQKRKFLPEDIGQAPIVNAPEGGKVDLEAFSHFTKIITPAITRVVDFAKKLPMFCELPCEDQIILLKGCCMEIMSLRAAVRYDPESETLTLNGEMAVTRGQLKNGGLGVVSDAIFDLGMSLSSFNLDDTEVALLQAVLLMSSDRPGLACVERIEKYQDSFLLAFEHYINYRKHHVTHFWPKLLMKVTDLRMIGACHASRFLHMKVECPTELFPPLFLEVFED
Sequence of Glucagon-like peptide 1 receptor (Homo sapiens) (P43220 whole entry, looked up): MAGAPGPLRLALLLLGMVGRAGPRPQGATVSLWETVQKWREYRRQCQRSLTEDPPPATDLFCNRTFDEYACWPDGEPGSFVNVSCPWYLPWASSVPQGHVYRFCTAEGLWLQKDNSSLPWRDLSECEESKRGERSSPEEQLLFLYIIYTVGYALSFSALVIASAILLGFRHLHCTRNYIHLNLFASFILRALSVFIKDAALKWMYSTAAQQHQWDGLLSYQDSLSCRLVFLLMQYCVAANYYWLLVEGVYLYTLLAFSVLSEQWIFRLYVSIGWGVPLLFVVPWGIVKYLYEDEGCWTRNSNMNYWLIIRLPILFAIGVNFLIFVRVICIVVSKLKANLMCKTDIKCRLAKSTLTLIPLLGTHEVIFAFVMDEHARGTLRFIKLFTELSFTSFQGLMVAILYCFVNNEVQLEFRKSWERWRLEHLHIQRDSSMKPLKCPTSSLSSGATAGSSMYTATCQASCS

N=C(N)c1ccc(OCCCCCOc2ccc(C(=N)N)cc2)cc1
inactive: activity change % (negative = inhibition) [1] -26.1% | Potency [2] | Potency [3] | activation [4] 0.454% and 0.519%

OC(Cn1cncn1)(Cn1cncn1)c1ccc(F)cc1F
inactive: activity change % (negative = inhibition) [1] -14.2% | Potency [5] | Potency [2] | Potency [3] | Potency [6] | Potency [7] | activation [4] -1.38%

Cc1onc(-c2ccccc2Cl)c1C(=O)N[C@@H]1C(=O)N2[C@@H]1SC(C)(C)[C@@H]2C(=O)O
inactive: Potency [5]

N[C@@H](Cc1ccc(O)c(O)c1)C(=O)O
active: Potency [11] 8.2 µM
inactive: activity change % (negative = inhibition) [1] -11.9% | Potency [7] | outcome [8] | outcome [9] | outcome [10] | activation [4] 0.678%

CC1=NN(c2ccccc2)C(=O)C1
inactive: activity change % (negative = inhibition) [1] -16% and 3.19% | Potency [5] | Potency [2] | Potency [6] | Potency [7] | activation [4] 1.02% and -0.66%

C[C@@H](CN1CC(=O)NC(=O)C1)N1CC(=O)NC(=O)C1
inactive: Potency [5]

COc1ccccc1OCC(O)COC(N)=O (stereo not drawn)
inactive: Potency [5]

CN(C)CCc1c[nH]c2ccc(C[C@H]3COC(=O)N3)cc12
inactive: Potency [5]

COC(c1ccccc1)(c1ccccc1)[C@H](Oc1nc(C)cc(C)n1)C(=O)O
inactive: Potency [5]

C[C@@H]1CN(c2c(F)c(N)c3c(=O)c(C(=O)O)cn(C4CC4)c3c2F)C[C@H](C)N1
inactive: Potency [5]

CN(C)c1ccc(C(=C2C=CC(=[N+](C)C)C=C2)c2ccc(N(C)C)cc2)cc1
active: Potency [1] 28.2 µM | Potency [5] 10 µM and 12.6 µM | Potency [2] 12.8 µM | Potency [6] 9.07 µM

CO[C@@]12[C@H](COC(N)=O)C3=C(C(=O)C(C)=C(N)C3=O)N1C[C@@H]1N[C@@H]12
inactive: Potency [5]

CC(C)(C)NC(=O)[C@H]1CC[C@H]2[C@@H]3CC[C@H]4NC(=O)C=C[C@]4(C)[C@H]3CC[C@]12C
inactive: Potency [5]

Cc1nnc(NS(=O)(=O)c2ccc(N)cc2)s1
inactive: activity change % (negative = inhibition) [1] -6.41% | Potency [5] | Potency [2] | Potency [3] | Potency [6] | Potency [12]

Cc1ncc([N+](=O)[O-])n1CCO
inactive: activity change % (negative = inhibition) [1] -13.7% | Potency [5] | Potency [2] | Potency [6] | Potency [12]

CCc1cc(C(N)=S)ccn1
inactive: activity change % (negative = inhibition) [1] 7% | Potency [5] | Potency [2] | Potency [6] | Potency [7] | Potency [12] | activation [4] 0.391% and -1.64%

Cc1ccnc2c1NC(=O)c1cccnc1N2C1CC1
inactive: activity change % (negative = inhibition) [1] -3.97% | Potency [5] | Potency [2] | Potency [3] | Potency [6] | Potency [12]

NNC(=O)c1ccncc1
inactive: activity change % (negative = inhibition) [1] 10.5% | Potency [2] | Potency [12] | activation [4] -1.16%

C[C@@H]1C[C@H]2[C@@H]3CCC4=CC(=O)C=C[C@]4(C)[C@@]3(Cl)[C@@H](O)C[C@]2(C)[C@@]1(OC(=O)c1ccco1)C(=O)CCl
active: Potency [5] 5.01 µM

O=C(N[C@H](CO)[C@H](O)c1ccc([N+](=O)[O-])cc1)C(Cl)Cl
inactive: activity change % (negative = inhibition) [1] 0.142% and 20.5% | Potency [2] | Potency [12] | activation [4] -1.34% and 1.06%

CO[C@@H]1[C@@H](OC(N)=O)[C@@H](O)[C@H](Oc2ccc3c(O)c(NC(=O)c4ccc(O)c(CC=C(C)C)c4)c(=O)oc3c2C)OC1(C)C
inactive: Potency [5]

C[C@]12C=CC(=O)C=C1CC[C@@H]1[C@@H]2C(=O)C[C@@]2(C)[C@H]1CC[C@]2(O)C(=O)CO
inactive: activity change % (negative = inhibition) [1] -0.0632% | Potency [5] | Potency [2] | Potency [6] | Potency [7] | activation [4] 1.39%

O=C(O)c1cc(=O)[nH]c(=O)[nH]1
inactive: activity change % (negative = inhibition) [1] 1.95% | Potency [5] | Potency [2] | Potency [3] | Potency [6] | Potency [12]

Nc1nc(F)nc2c1ncn2[C@@H]1O[C@H](CO)[C@@H](O)[C@@H]1O
inactive: Potency [5]

CC(=O)CC(c1ccccc1)c1c(O)c2ccccc2oc1=O (stereo not drawn)
inactive: activity change % (negative = inhibition) [1] 9.03% | Potency [5] | Potency [2]

CCN[C@H]1C[C@H](C)S(=O)(=O)c2sc(S(N)(=O)=O)cc21
inactive: Potency [5]

CC(C)C1CCC(C(=O)N[C@H](Cc2ccccc2)C(=O)O)CC1 (stereo partly drawn)
inactive: Potency [5]

S=P(N1CC1)(N1CC1)N1CC1
inactive: activity change % (negative = inhibition) [1] -0.913% | Potency [5] | Potency [2] | Potency [6] | Potency [7] | activation [4] 0.913%

COc1ccc2cc3[n+](cc2c1OC)CCc1cc2c(cc1-3)OCO2
inactive: activity change % (negative = inhibition) [1] -20.8% | Potency [5] | Potency [2]
active: Potency [12] 33.5 µM
